The source of these data is PubChem BioAssay (NCATS).

The target of experiment [1] is Lysosomal acid glucosylceramidase (Homo sapiens) (UniProt P04062). As to the kind of experiment: Glucocerebrosidase-p2 (AID 348; in the data active means potency below about 10 µM; further: potency means the concentration at half of the fitted maximal effect). The conditions noted are these: purified GBA, blue fluorogenic substrate, 40 min. Put shortly:
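Normal human glucocerebrosidase (0.2 nM) with blue fluorogenic substrate (80 uM final) in citrate/phosphate pH 5.9 with 10mM sodium taurocholate, 0.01% tween-20; 40 min RT, NaOH/glycine stop; fluorescence Ex 365/Em 440; AC50 from a titration from 0.6 nM upwards.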

The nature of experiment [2]: AP1 Signaling Pathway (AID 357).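 Further: ME-180 reporter cells stimulated with EGF at its EC50 level; on the % scale 0 is the no-effect control and ±100 the full control effect.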 As to conditions: ME-180 AP-1-bla reporter, EGF-induced, beta-lactamase ratio, 5 h; at 7.69 µM (top of the series) unless noted. Put shortly:
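Beta-lactamase reporter under AP-1 response element, ME-180 background. Stimulus: EC50 EGF. Compound exposure 5 h, 37 °C. Detection: CCF4, 2.5 h RT, 460/530 nm. Values: AC50 from titration.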

The target of experiment [3] is Cytochrome P450 1A2 (Homo sapiens) (UniProt P05177). Briefly: p450-cyp1a2 (AID 410; calls by dose curve; further: potency means the concentration at half of the fitted maximal effect). The conditions noted are these: recombinant CYP1A2, luciferin-ME demethylation, luminescence; series mostly up to 57 µM. Put shortly:
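O-Demethylation of luciferin 6' methyl ether by human CYP1A2 is monitored as luciferase luminescence. Substrate sits at Km (100uM); enzyme is 20nM. Values are scaled to 57 uM furafylline as maximal inhibition.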

Experiment [4] is described as follows: NFAT Signaling Pathway (AID 444).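 Further: carbachol stimulus at about its EC50 of 1 µM final; on the % scale 0 is the no-effect control and ±100 the full control effect.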 The conditions noted are these: Jurkat NFAT-bla M1, carbachol, beta-lactamase ratio, 5 h; at 7.69 µM (top of the series) unless noted. A digest of the protocol: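 Jurkat cells with NFAT-driven β-lactamase reporter and co-expressed M1 receptor, stimulated with carbachol (final 1 uM, ~EC50), compound titration, 5 h at 37 °C. CCF4 loaded 1 h at RT; 460/530 nm ratio gave %activity and AC50.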

Experiment [5] is described as follows: Stat Signaling Pathway (AID 446).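 Further: ME-180 cervical cancer cells given 40 pM IL-6 alongside compound; SIE-controlled beta-lactamase reporter measured as 460/530 nm FRET emission ratio; on the % scale 0 is the no-effect control and ±100 the full control effect.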 As to conditions: ME-180 (cervical carcinoma) SIE beta-lactamase reporter, IL-6 stimulated, 5 h; at 7.69 µM (top of the series) unless noted. Put shortly: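 FRET read-out (405 nm excitation, 460/530 nm emission) of a beta-lactamase reporter under a STAT-inducible element in ME-180 cervical carcinoma cells. Cells with compound receive 40 pM IL-6 for 5 h. Values are normalised to AC90 stimulation and AC90 JAK-inhibitor controls.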

Experiment [6] concerns the target Glucocorticoid receptor (Homo sapiens) (UniProt P04150). Briefly: GR-EFC Redistribution (AID 451; calls by dose curve; further: potency means the concentration at half of the fitted maximal effect). The conditions noted are these: CHO-K1 GR-EFC translocation, beta-gal luminescence, 2 h. A digest of the protocol: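 CHO-K1 cells expressing nuclear EA and GR-ED fragments of b-gal; compounds titrated up to 46 uM final, 2 h at 37 C. GR nuclear translocation read as complemented b-gal luminescence after 1 h RT detection.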

For experiment [7], the target named is Mitogen-activated protein kinase 10 (Mus musculus) (UniProt Q61831). As to the kind of experiment: JNK3 AlphaScreen Assay (AID 530).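 Further: kinase came from lysate of stimulated human HepG2 cells; signal reports phosphorylation of biotinylated GST-cJun 1-79 at Ser73 with 10 µM ATP; on the % scale 0 is the no-effect control and ±100 the full control effect.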 The conditions noted are these: JNK3 lysate, c-Jun phosphorylation; series mostly up to 57.1 µM. Put shortly:
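Activity was read by AlphaScreen after JNK3-containing HepG2 lysate (cytokine pre-activated) phosphorylated biotinylated GST-cJun with 10 uM ATP at room temperature. Phospho-Ser73 cJun antibody with Protein-A acceptor beads provided detection.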
A general note: Bead proximity is the source of the signal in Alpha formats.

Experiment [8] has as its target 3',5'-cyclic-AMP phosphodiesterase 4B (Homo sapiens) (UniProt Q07343). As to the kind of experiment: qHTS Assay for Inhibitors of PDE-IV (AID 607; active means well fitted activation curve with a large enough effect in the main read-out, with a control signal flat, not every such curve was filed as active; further: % of control where 0% means no effect). As to conditions: HEK293 ACTOne CNG channel cells, membrane potential fluorescence; series mostly up to 22.9 µM. A digest of the protocol: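 Cell-based read-out of cAMP via a modified cyclic nucleotide-gated channel and membrane potential dye (535/590 nm) in HEK293 cells expressing PDE4 endogenously. Compounds tested up to 22.9 uM final; 100 uM RO 20-1724 reference.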
For orientation: In qHTS, concentration-response curves come from the screen itself.

Experiment [9] has as its target Cytochrome P450 3A4 (Homo sapiens) (UniProt P08684). Briefly: qHTS Assay for Activators of Cytochrome P450 3A4 (AID 885; active means well fitted curve in the direction sought with a large enough effect; an effect the other way counts as inactive or inconclusive; further: nearly all actives have a fitted effect of over 65% in size; further: potency means the concentration at half of the fitted maximal effect). The conditions noted are these: recombinant CYP3A4, Luciferin-PPXE luminescence, 60 min; series mostly up to 57.1 µM. A digest of the protocol: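 Luminescent readout of luciferin formed from 25 uM Luciferin-PPXE (KM level) by 20 nM CYP3A4 in 200 mM KPO4, with 60 min NADPH-driven reaction at room temperature after 10 min compound exposure. Ketoconazole (57 uM) defined 100% inhibition.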

Experiment [10] can be described thus: qHTS Assay for Lipid Storage Modulators (AID 1519; calls by dose curve). The conditions noted are these: Drosophila S3 cells, BODIPY lipid droplet/cell ratio, laser cytometry, cells loaded with oleic acid; for activity change, negative = inhibition: at 57.5 µM (top of the series). A digest of the protocol: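 Cells seeded at 5,000 per well were treated with compounds over a concentration series and loaded with oleic acid (400 uM, as added). Lipid droplet fluorescence (488 nm excitation, 500-530 nm channel) was read by laser-scanning cytometry and normalized to 20 uM Triacsin C.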

Experiment [11] in a line: Primary qHTS for small molecule stabilizers of the endoplasmic reticulum resident proteome: Secreted ER Calcium Modulated Protein (SERCaMP) assay (AID 1508630; active means well fitted curve in the direction sought with a large enough effect; an effect the other way counts as inactive or inconclusive; further: on the % scale 0 is the no-effect control and ±100 the full control effect). The conditions noted are these: SH-SY5Y GLuc-SERCaMP (Gaussia luciferase released on ER calcium loss) secretion, thapsigargin, luminescence; series mostly up to 38.4 µM. A digest of the protocol: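 The SH-SY5Y reporter protocol was run at 3 concentrations up to 38.3 uM (primary) or 11 concentrations (follow-up): 16 h compound, 100 nM thapsigargin for 4 h, then extracellular luciferase luminescence.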

Experiment [12] deals with Cytochrome P450 3A4 (Homo sapiens) (UniProt P08684). As to the kind of experiment: qHTS Assay for Inhibitors and Substrates of Cytochrome P450 3A4 (AID 884; active means well fitted curve in the direction sought with a large enough effect; an effect the other way counts as inactive or inconclusive; further: on the % scale 0 is the no-effect control and ±100 the full control effect; nearly all actives have a fitted effect of over 50% in size). As to conditions: recombinant CYP3A4, Luciferin-PPXE luminescence; series mostly up to 57.1 µM. Put shortly: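 Luminescent readout of luciferin produced by CYP3A4 (20 nM) dealkylation of Luciferin-PPXE, 25 uM (its KM). NADPH-driven reaction ran 60 min at RT after 10 min compound preincubation; data scaled to 57 uM ketoconazole as 100% inhibition.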

In experiment [13] the target is Cytochrome P450 2D6 (Homo sapiens) (UniProt P10635). As to the kind of experiment: qHTS Assay for Inhibitors and Substrates of Cytochrome P450 2D6 (AID 891; active means well fitted curve in the direction sought with a large enough effect; an effect the other way counts as inactive or inconclusive; further: potency means the concentration at half of the fitted maximal effect; nearly all actives have a fitted effect of over 60% in size). The conditions noted are these: recombinant CYP2D6, luciferin-ME EGE luminescence; series mostly up to 57.1 µM. Put shortly:
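Luminescent read-out of luciferin formed by 5 nM human CYP2D6 demethylating 30 uM Luciferin-ME EGE (Km level) over 60 min at room temperature after NADPH regeneration addition. Data normalized to full inhibition by 1.43 uM quinidine.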

[14] abbreviates: measured here: cell count channel max response.
Setting [15] is: measured here: lipid channel max response.

Results filed as inconclusive are left out. Active and inactive are the calls of the source. Unless noted, the call rests on the fitted dose curve; in most records, active means well fitted curve in either direction with a large enough effect (not every such curve was filed as active); inconclusive means small, poorly fitted or top-dose-only effect, or another doubt; inactive means flat fitted curve, though single readings scatter. Where only a bound is given, the exact number is not on record here.

Glucocorticoid receptor (Homo sapiens), sequence (P04150 whole entry, looked up, the tested form may be a part): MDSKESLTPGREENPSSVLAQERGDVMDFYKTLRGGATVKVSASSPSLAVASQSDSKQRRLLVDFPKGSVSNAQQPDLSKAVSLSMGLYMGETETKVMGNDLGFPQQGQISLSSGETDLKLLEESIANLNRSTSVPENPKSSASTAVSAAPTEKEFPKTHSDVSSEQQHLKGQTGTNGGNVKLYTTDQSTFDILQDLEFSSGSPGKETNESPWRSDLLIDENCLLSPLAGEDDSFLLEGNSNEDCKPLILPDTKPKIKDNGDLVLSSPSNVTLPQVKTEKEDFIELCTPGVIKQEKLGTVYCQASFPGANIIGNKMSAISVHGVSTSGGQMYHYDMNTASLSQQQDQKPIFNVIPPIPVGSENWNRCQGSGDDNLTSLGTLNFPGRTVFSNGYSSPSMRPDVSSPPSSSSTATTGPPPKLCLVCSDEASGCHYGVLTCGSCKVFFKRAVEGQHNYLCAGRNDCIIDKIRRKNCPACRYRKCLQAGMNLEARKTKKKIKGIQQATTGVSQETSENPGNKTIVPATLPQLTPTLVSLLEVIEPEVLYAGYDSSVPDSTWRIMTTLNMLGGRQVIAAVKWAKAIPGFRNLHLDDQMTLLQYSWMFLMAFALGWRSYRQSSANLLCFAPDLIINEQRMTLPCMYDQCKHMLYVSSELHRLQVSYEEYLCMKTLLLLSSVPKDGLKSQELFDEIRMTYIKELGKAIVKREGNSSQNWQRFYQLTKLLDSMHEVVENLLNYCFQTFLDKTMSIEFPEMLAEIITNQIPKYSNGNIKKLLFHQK
3',5'-cyclic-AMP phosphodiesterase 4B (Homo sapiens), sequence (Q07343 whole entry, looked up): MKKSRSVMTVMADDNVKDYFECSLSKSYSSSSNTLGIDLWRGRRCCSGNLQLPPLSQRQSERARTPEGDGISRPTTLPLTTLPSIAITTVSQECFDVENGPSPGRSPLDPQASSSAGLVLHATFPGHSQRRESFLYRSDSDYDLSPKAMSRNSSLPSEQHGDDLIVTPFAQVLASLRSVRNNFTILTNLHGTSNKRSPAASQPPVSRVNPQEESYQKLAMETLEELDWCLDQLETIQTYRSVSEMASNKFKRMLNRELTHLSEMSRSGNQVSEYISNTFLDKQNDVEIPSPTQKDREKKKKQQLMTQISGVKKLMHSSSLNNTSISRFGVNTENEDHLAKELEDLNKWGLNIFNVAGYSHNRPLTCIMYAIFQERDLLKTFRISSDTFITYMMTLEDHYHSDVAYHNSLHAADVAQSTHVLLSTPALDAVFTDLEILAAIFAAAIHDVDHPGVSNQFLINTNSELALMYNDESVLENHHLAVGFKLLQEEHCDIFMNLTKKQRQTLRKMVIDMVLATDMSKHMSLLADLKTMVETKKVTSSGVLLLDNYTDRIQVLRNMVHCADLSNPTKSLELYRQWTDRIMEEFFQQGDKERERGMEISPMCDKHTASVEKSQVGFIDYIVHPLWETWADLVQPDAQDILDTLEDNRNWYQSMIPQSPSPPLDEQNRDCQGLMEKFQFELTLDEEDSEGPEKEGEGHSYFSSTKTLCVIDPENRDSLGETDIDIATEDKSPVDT
Lysosomal acid glucosylceramidase (Homo sapiens), sequence (P04062 whole entry, looked up): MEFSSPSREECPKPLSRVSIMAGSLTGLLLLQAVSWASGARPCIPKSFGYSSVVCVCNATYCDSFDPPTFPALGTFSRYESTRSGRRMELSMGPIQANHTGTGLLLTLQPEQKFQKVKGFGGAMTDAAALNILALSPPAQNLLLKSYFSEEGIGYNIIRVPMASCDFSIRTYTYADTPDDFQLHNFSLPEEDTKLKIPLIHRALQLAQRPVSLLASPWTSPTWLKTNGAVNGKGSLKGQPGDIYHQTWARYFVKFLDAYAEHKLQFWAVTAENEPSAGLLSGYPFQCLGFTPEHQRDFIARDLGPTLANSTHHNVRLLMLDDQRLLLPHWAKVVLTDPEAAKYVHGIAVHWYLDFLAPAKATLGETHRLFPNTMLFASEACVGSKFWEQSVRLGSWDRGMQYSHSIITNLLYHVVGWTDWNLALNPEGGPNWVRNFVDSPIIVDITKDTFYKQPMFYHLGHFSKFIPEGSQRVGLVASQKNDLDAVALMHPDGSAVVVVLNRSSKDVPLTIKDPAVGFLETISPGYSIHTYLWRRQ
Cytochrome P450 1A2 (Homo sapiens), sequence (P05177 whole entry, looked up): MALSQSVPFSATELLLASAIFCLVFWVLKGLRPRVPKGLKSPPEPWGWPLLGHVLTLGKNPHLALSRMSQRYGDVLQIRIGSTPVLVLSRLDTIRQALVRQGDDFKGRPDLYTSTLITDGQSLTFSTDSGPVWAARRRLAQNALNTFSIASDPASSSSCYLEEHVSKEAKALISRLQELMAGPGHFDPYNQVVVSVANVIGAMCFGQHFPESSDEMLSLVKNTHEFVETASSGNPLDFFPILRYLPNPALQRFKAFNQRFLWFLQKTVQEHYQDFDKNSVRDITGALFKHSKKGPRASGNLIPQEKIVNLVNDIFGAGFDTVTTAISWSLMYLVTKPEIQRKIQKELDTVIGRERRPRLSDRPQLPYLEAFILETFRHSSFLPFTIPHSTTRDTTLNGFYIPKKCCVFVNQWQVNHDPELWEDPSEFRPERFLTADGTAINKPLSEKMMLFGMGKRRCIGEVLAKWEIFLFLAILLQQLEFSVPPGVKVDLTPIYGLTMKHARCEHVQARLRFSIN
Cytochrome P450 3A4 (Homo sapiens), sequence (P08684 whole entry, looked up): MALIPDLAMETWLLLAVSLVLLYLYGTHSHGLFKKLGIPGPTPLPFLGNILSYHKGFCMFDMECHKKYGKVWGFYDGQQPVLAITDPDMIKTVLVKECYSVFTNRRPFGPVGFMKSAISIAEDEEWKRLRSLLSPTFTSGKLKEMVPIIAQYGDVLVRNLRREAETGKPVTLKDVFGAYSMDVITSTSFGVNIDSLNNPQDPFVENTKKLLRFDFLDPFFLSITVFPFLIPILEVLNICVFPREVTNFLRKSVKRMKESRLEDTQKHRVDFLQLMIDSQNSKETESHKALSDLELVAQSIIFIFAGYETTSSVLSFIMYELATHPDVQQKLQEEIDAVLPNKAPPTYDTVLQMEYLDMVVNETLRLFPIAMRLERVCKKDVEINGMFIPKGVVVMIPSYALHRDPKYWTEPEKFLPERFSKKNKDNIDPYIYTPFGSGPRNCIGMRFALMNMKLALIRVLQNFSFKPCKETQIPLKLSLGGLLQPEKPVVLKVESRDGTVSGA
Cytochrome P450 2D6 (Homo sapiens), sequence (P10635 whole entry, looked up): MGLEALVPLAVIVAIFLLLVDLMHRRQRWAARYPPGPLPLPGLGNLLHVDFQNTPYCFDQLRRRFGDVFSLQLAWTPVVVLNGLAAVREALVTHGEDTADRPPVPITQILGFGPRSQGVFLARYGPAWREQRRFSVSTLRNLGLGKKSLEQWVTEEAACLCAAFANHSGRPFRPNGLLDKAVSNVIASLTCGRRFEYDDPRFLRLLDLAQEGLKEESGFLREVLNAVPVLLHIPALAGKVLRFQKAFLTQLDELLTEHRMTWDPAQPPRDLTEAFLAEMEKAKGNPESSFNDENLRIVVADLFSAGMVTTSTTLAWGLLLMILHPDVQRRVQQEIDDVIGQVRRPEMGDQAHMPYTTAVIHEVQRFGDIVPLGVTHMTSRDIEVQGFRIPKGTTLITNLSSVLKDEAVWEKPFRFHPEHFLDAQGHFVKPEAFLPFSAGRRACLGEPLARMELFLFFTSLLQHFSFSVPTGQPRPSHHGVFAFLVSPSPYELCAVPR

Consider `O=C(Nc1ccccc1)N1CC[C@@]2(CCCN(C(=O)c3cnccn3)C2)C1`, for which the values for the Potency in [1] and in experiment [6] were > 11.4 µM (inactive) and > 46 µM (inactive), respectively. The activity change, negative = inhibition in experiment [2] was 6.39% (inactive); in [4], 7.42% (inactive); in experiment [10], 1.67% (inactive). For the same compound, the Potency result in experiment [3], in experiment [8], in experiment [9] and in [11] was “inactive” in each case. Moreover, the activity, negative = inhibition in [5] is -0.789% (inactive). The compound was called inactive in experiment [7]. Further, the max response in experiment [10] (setting [14]) was 12.8%; in [10] (setting [15]), 16%.
For the compound `O=C(c1ccncc1)N1CCC2(CC1)CN(C(c1ccccc1)c1ccccc1)C2`, the Potency is > 11.4 µM (inactive) in [1]; 15.8 µM (active) in experiment [3]; > 46 µM (inactive) in experiment [6]; 3.98 µM (active) in [9]; 0.0251 µM (active) in experiment [13]. Further, the values for the activity change, negative = inhibition in [2], in experiment [4] and in experiment [10] were 4.62% (inactive), 16.7% (inactive) and 4.23% (inactive), respectively. Besides, the activity, negative = inhibition in experiment [5] was -10.1% (inactive). In addition, the compound was classed as inactive in experiment [7]. The Potency result in experiment [8], in experiment [12] and in [11] was “inactive” throughout. In addition, the max response in experiment [10] (setting [14]) is -4.87%; in experiment [10] (setting [15]) it was 3.6%.
As to `COCC(=O)N1CCC2(CC1)CCN(C(c1ccccc1)c1ccccc1)CC2`, the figures for the Potency in experiment [1], in experiment [6] and in [9] were > 11.4 µM (inactive), > 46 µM (inactive) and 25.1 µM (active), respectively. Besides, the activity change, negative = inhibition in [2] is -2.73% (inactive); in experiment [4], -16.3% (inactive); in experiment [10], 1.77% (inactive). The Potency entry in experiment [3], in experiment [8], in [12] and in experiment [11] was “inactive” in each case. The activity, negative = inhibition in experiment [5] is 1.17% (inactive). The result in experiment [7] was inactive. The max response amounted to 1.52% in [10] (setting [14]) and 5.9% in [10] (setting [15]).
In the case of `Cn1cccc1C(=O)N1CCC[C@@]2(CCN(c3ccccn3)C2)C1`, the values for the Potency in [1], in [3] and in experiment [6] were > 11.4 µM (inactive), 31.6 µM (active) and > 46 µM (inactive), respectively. In addition, the figures for the activity change, negative = inhibition in experiment [2], in experiment [4] and in experiment [10] were 0.459% (inactive), -3.64% (inactive) and 4.31% (inactive), respectively. Moreover, the activity, negative = inhibition in experiment [5] is -2.5% (inactive). Also, in experiment [7], the call was inactive. In addition, the Potency result in experiment [8], in experiment [9] and in experiment [11] was “inactive” in each case. The values for the max response in experiment [10] (setting [14]) and in [10] (setting [15]) were 20% and 28%, respectively.
On to `COc1ccc(NC(=O)N2CCCC3(CCN(S(C)(=O)=O)CC3)C2)cc1`, for which the Potency was > 11.4 µM (inactive) in experiment [1] and > 46 µM (inactive) in [6]. Further, the activity change, negative = inhibition in [2] is -11.2% (inactive); in experiment [4] it was 21.9% (inactive); in [10] it was 3.48% (inactive). For the same compound, the Potency result in [3], in experiment [8], in experiment [9] and in [11] was “inactive” throughout. For the same compound, the activity, negative = inhibition in experiment [5] is 17.2% (inactive). Also, in experiment [7], the outcome was inactive. Also, the max response in experiment [10] (setting [14]) was -9.3%; in experiment [10] (setting [15]), -4.34%.
